Experimental data as given in PMC11102866, “Nucleosome-bound NR5A2 structure reveals pioneer factor mechanism by DNA minor groove anchor competition”.

B1: 87 (nucleosome)
DNA 1: ATCCTGGAGAATCCCGGTGCCGAGGCCGCTCAATTGGTCGTAGACAGCTCTAGCACCGCTTAAACGCACGTACGCGCTGTCCCCCGCGTTCAAGGCCACAAGGGGATTACTCCCTAGTCTCCAGGCACGTGTCAGATATATACATCCTGTGAT
DNA 2: ATCACAGGATGTATATATCTGACACGTGCCTGGAGACTAGGGAGTAATCCCCTTGTGGCCTTGAACGCGGGGGACAGCGCGTACGTGCGTTTAAGCGGTGCTAGAGCTGTCTACGACCAATTGAGCGGCCTCGGCACCGGGATTCTCCAGGAT
modifications: reconstituted with mouse histones H2A, H2B, H3.3 and H4
B2: 95 (nucleosome)
DNA 1: ATCCTGGAGAATCCCGGTGCCGAGGCCGCTCAATTGGTCGTAGACAGCTCTAGCACCGCTTAAACGCACGTACGCGCTGTCCCCCGCGTTTTAACCGTCAAGGCCATTACTCCCTAGTCTCCAGGCACGTGTCAGATATATACATCCTGTGAT
DNA 2: ATCACAGGATGTATATATCTGACACGTGCCTGGAGACTAGGGAGTAATGGCCTTGACGGTTAAAACGCGGGGGACAGCGCGTACGTGCGTTTAAGCGGTGCTAGAGCTGTCTACGACCAATTGAGCGGCCTCGGCACCGGGATTCTCCAGGAT
modifications: reconstituted with mouse histones H2A, H2B, H3.3 and H4
B3: 88 (nucleosome)
DNA 1: ATCCTGGAGAATCCCGGTGCCGAGGCCGCTCAATTGGTCGTAGACAGCTCTAGCACCGCTTAAACGCACGTACGCGCTGTCCCCCGCGTTTCAAGGCCAAAGGGGATTACTCCCTAGTCTCCAGGCACGTGTCAGATATATACATCCTGTGAT
DNA 2: ATCACAGGATGTATATATCTGACACGTGCCTGGAGACTAGGGAGTAATCCCCTTTGGCCTTGAAACGCGGGGGACAGCGCGTACGTGCGTTTAAGCGGTGCTAGAGCTGTCTACGACCAATTGAGCGGCCTCGGCACCGGGATTCTCCAGGAT
modifications: reconstituted with mouse histones H2A, H2B, H3.3 and H4
B4: 92 (nucleosome)
DNA 1: ATCCTGGAGAATCCCGGTGCCGAGGCCGCTCAATTGGTCGTAGACAGCTCTAGCACCGCTTAAACGCACGTACGCGCTGTCCCCCGCGTTTTAATCAAGGCCAGGATTACTCCCTAGTCTCCAGGCACGTGTCAGATATATACATCCTGTGAT
DNA 2: ATCACAGGATGTATATATCTGACACGTGCCTGGAGACTAGGGAGTAATCCTGGCCTTGATTAAAACGCGGGGGACAGCGCGTACGTGCGTTTAAGCGGTGCTAGAGCTGTCTACGACCAATTGAGCGGCCTCGGCACCGGGATTCTCCAGGAT
modifications: reconstituted with mouse histones H2A, H2B, H3.3 and H4
B5: 91 (nucleosome)
DNA 1: ATCCTGGAGAATCCCGGTGCCGAGGCCGCTCAATTGGTCGTAGACAGCTCTAGCACCGCTTAAACGCACGTACGCGCTGTCCCCCGCGTTTTATCAAGGCCAGGGATTACTCCCTAGTCTCCAGGCACGTGTCAGATATATACATCCTGTGAT
DNA 2: ATCACAGGATGTATATATCTGACACGTGCCTGGAGACTAGGGAGTAATCCCTGGCCTTGATAAAACGCGGGGGACAGCGCGTACGTGCGTTTAAGCGGTGCTAGAGCTGTCTACGACCAATTGAGCGGCCTCGGCACCGGGATTCTCCAGGAT
modifications: reconstituted with mouse histones H2A, H2B, H3.3 and H4
B6: 93 (nucleosome)
DNA 1: ATCCTGGAGAATCCCGGTGCCGAGGCCGCTCAATTGGTCGTAGACAGCTCTAGCACCGCTTAAACGCACGTACGCGCTGTCCCCCGCGTTTTAACTCAAGGCCAGATTACTCCCTAGTCTCCAGGCACGTGTCAGATATATACATCCTGTGAT
DNA 2: ATCACAGGATGTATATATCTGACACGTGCCTGGAGACTAGGGAGTAATCTGGCCTTGAGTTAAAACGCGGGGGACAGCGCGTACGTGCGTTTAAGCGGTGCTAGAGCTGTCTACGACCAATTGAGCGGCCTCGGCACCGGGATTCTCCAGGAT
modifications: reconstituted with mouse histones H2A, H2B, H3.3 and H4
B7: 82 (nucleosome)
DNA 1: ATCCTGGAGAATCCCGGTGCCGAGGCCGCTCAATTGGTCGTAGACAGCTCTAGCACCGCTTAAACGCACGTACGCGCTGTCCCCTCAAGGCCAACCGCCAAGGGGATTACTCCCTAGTCTCCAGGCACGTGTCAGATATATACATCCTGTGAT
DNA 2: ATCACAGGATGTATATATCTGACACGTGCCTGGAGACTAGGGAGTAATCCCCTTGGCGGTTGGCCTTGAGGGGACAGCGCGTACGTGCGTTTAAGCGGTGCTAGAGCTGTCTACGACCAATTGAGCGGCCTCGGCACCGGGATTCTCCAGGAT
modifications: reconstituted with mouse histones H2A, H2B, H3.3 and H4
B8: 83 (nucleosome)
DNA 1: ATCCTGGAGAATCCCGGTGCCGAGGCCGCTCAATTGGTCGTAGACAGCTCTAGCACCGCTTAAACGCACGTACGCGCTGTCCCCCTCAAGGCCACCGCCAAGGGGATTACTCCCTAGTCTCCAGGCACGTGTCAGATATATACATCCTGTGAT
DNA 2: ATCACAGGATGTATATATCTGACACGTGCCTGGAGACTAGGGAGTAATCCCCTTGGCGGTGGCCTTGAGGGGGACAGCGCGTACGTGCGTTTAAGCGGTGCTAGAGCTGTCTACGACCAATTGAGCGGCCTCGGCACCGGGATTCTCCAGGAT
modifications: reconstituted with mouse histones H2A, H2B, H3.3 and H4
B9: 11 (nucleosome)
DNA 1: ATCCTGGAGAATCTCAAGGCCAAGGCCGCTCAATTGGTCGTAGACAGCTCTAGCACCGCTTAAACGCACGTACGCGCTGTCCCCCGCGTTTTAACCGCCAAGGGGATTACTCCCTAGTCTCCAGGCACGTGTCAGATATATACATCCTGTGAT
DNA 2: ATCACAGGATGTATATATCTGACACGTGCCTGGAGACTAGGGAGTAATCCCCTTGGCGGTTAAAACGCGGGGGACAGCGCGTACGTGCGTTTAAGCGGTGCTAGAGCTGTCTACGACCAATTGAGCGGCCTTGGCCTTGAGATTCTCCAGGAT
modifications: reconstituted with mouse histones H2A, H2B, H3.3 and H4
B10: 94 (nucleosome)
DNA 1: ATCCTGGAGAATCCCGGTGCCGAGGCCGCTCAATTGGTCGTAGACAGCTCTAGCACCGCTTAAACGCACGTACGCGCTGTCCCCCGCGTTTTAACCTCAAGGCCAATTACTCCCTAGTCTCCAGGCACGTGTCAGATATATACATCCTGTGAT
DNA 2: ATCACAGGATGTATATATCTGACACGTGCCTGGAGACTAGGGAGTAATTGGCCTTGAGGTTAAAACGCGGGGGACAGCGCGTACGTGCGTTTAAGCGGTGCTAGAGCTGTCTACGACCAATTGAGCGGCCTCGGCACCGGGATTCTCCAGGAT
modifications: reconstituted with mouse histones H2A, H2B, H3.3 and H4
B11: 84 (nucleosome)
DNA 1: ATCCTGGAGAATCCCGGTGCCGAGGCCGCTCAATTGGTCGTAGACAGCTCTAGCACCGCTTAAACGCACGTACGCGCTGTCCCCCGTCAAGGCCACGCCAAGGGGATTACTCCCTAGTCTCCAGGCACGTGTCAGATATATACATCCTGTGAT
DNA 2: ATCACAGGATGTATATATCTGACACGTGCCTGGAGACTAGGGAGTAATCCCCTTGGCGTGGCCTTGACGGGGGACAGCGCGTACGTGCGTTTAAGCGGTGCTAGAGCTGTCTACGACCAATTGAGCGGCCTCGGCACCGGGATTCTCCAGGAT
modifications: reconstituted with mouse histones H2A, H2B, H3.3 and H4
B12: 90 (nucleosome)
DNA 1: ATCCTGGAGAATCCCGGTGCCGAGGCCGCTCAATTGGTCGTAGACAGCTCTAGCACCGCTTAAACGCACGTACGCGCTGTCCCCCGCGTTTTTCAAGGCCAGGGGATTACTCCCTAGTCTCCAGGCACGTGTCAGATATATACATCCTGTGAT
DNA 2: ATCACAGGATGTATATATCTGACACGTGCCTGGAGACTAGGGAGTAATCCCCTGGCCTTGAAAAACGCGGGGGACAGCGCGTACGTGCGTTTAAGCGGTGCTAGAGCTGTCTACGACCAATTGAGCGGCCTCGGCACCGGGATTCTCCAGGAT
modifications: reconstituted with mouse histones H2A, H2B, H3.3 and H4
B13: 89 (nucleosome)
DNA 1: ATCCTGGAGAATCCCGGTGCCGAGGCCGCTCAATTGGTCGTAGACAGCTCTAGCACCGCTTAAACGCACGTACGCGCTGTCCCCCGCGTTTTCAAGGCCAAGGGGATTACTCCCTAGTCTCCAGGCACGTGTCAGATATATACATCCTGTGAT
DNA 2: ATCACAGGATGTATATATCTGACACGTGCCTGGAGACTAGGGAGTAATCCCCTTGGCCTTGAAAACGCGGGGGACAGCGCGTACGTGCGTTTAAGCGGTGCTAGAGCTGTCTACGACCAATTGAGCGGCCTCGGCACCGGGATTCTCCAGGAT
modifications: reconstituted with mouse histones H2A, H2B, H3.3 and H4
B14: 86 (nucleosome)
DNA 1: ATCCTGGAGAATCCCGGTGCCGAGGCCGCTCAATTGGTCGTAGACAGCTCTAGCACCGCTTAAACGCACGTACGCGCTGTCCCCCGCGTCAAGGCCACCAAGGGGATTACTCCCTAGTCTCCAGGCACGTGTCAGATATATACATCCTGTGAT
DNA 2: ATCACAGGATGTATATATCTGACACGTGCCTGGAGACTAGGGAGTAATCCCCTTGGTGGCCTTGACGCGGGGGACAGCGCGTACGTGCGTTTAAGCGGTGCTAGAGCTGTCTACGACCAATTGAGCGGCCTCGGCACCGGGATTCTCCAGGAT
modifications: reconstituted with mouse histones H2A, H2B, H3.3 and H4
B15: 85 (nucleosome)
DNA 1: ATCCTGGAGAATCCCGGTGCCGAGGCCGCTCAATTGGTCGTAGACAGCTCTAGCACCGCTTAAACGCACGTACGCGCTGTCCCCCGCTCAAGGCCAGCCAAGGGGATTACTCCCTAGTCTCCAGGCACGTGTCAGATATATACATCCTGTGAT
DNA 2: ATCACAGGATGTATATATCTGACACGTGCCTGGAGACTAGGGAGTAATCCCCTTGGCTGGCCTTGAGCGGGGGACAGCGCGTACGTGCGTTTAAGCGGTGCTAGAGCTGTCTACGACCAATTGAGCGGCCTCGGCACCGGGATTCTCCAGGAT
modifications: reconstituted with mouse histones H2A, H2B, H3.3 and H4

What was measured:
[1] = target: NR5A2 wild type;histone octamer (Homo sapiens;, UniProt O00482;C0HKE1;Q6ZWY9;P84244;P62806 1-541;2-130;2-126;2-136;2-103, |); test: SeEN-seq (EMSA of nucleosome library followed by sequencing); 0.8 uM human NR5A2; 20 mM Tris-HCl pH 7.5, 120 mM NaCl, 1 mM MgCl2, 10 uM ZnCl2, 1 mM DTT, 100 ug/ml BSA, room temperature, 30 min; 0.1 uM nucleosome library; high values mean tight binding
[2] = target: mouse Nr5a2 wild type;histone octamer (Mus musculus;, UniProt P45448;C0HKE1;Q6ZWY9;P84244;P62806 1-560;2-130;2-126;2-136;2-103, |); test: SeEN-seq (EMSA of nucleosome library followed by sequencing); 1.2 uM mouse Nr5a2; 20 mM Tris-HCl pH 7.5, 120 mM NaCl, 1 mM MgCl2, 10 uM ZnCl2, 1 mM DTT, 100 ug/ml BSA, room temperature, 30 min; 0.1 uM nucleosome library; high values mean tight binding

Binder	binding signal [1]	binding signal [2]
B1	0.601 log2 enrichment (bound/unbound, relative to Widom 601)	0.435 log2 enrichment (bound/unbound, relative to Widom 601)
B2	1.87 log2 enrichment (bound/unbound, relative to Widom 601)	1.29 log2 enrichment (bound/unbound, relative to Widom 601)
B3	0.636 log2 enrichment (bound/unbound, relative to Widom 601)	0.614 log2 enrichment (bound/unbound, relative to Widom 601)
B4	0.711 log2 enrichment (bound/unbound, relative to Widom 601)	0.905 log2 enrichment (bound/unbound, relative to Widom 601)
B5	0.711 log2 enrichment (bound/unbound, relative to Widom 601)	0.746 log2 enrichment (bound/unbound, relative to Widom 601)
B6	0.842 log2 enrichment (bound/unbound, relative to Widom 601)	0.875 log2 enrichment (bound/unbound, relative to Widom 601)
B7	0.634 log2 enrichment (bound/unbound, relative to Widom 601)	0.729 log2 enrichment (bound/unbound, relative to Widom 601)
B8	0.795 log2 enrichment (bound/unbound, relative to Widom 601)	0.693 log2 enrichment (bound/unbound, relative to Widom 601)
B9	4.08 log2 enrichment (bound/unbound, relative to Widom 601)	4.04 log2 enrichment (bound/unbound, relative to Widom 601)
B10	1.36 log2 enrichment (bound/unbound, relative to Widom 601)	1.22 log2 enrichment (bound/unbound, relative to Widom 601)
B11	0.634 log2 enrichment (bound/unbound, relative to Widom 601)	0.756 log2 enrichment (bound/unbound, relative to Widom 601)
B12	0.821 log2 enrichment (bound/unbound, relative to Widom 601)	0.52 log2 enrichment (bound/unbound, relative to Widom 601)
B13	0.658 log2 enrichment (bound/unbound, relative to Widom 601)	0.574 log2 enrichment (bound/unbound, relative to Widom 601)
B14	0.668 log2 enrichment (bound/unbound, relative to Widom 601)	0.515 log2 enrichment (bound/unbound, relative to Widom 601)
B15	0.756 log2 enrichment (bound/unbound, relative to Widom 601)	0.748 log2 enrichment (bound/unbound, relative to Widom 601)
